Assay [1] in a line: ATG_M_32_CIS: Attagene CIS-FACTORIAL HepG2 Assay for M32 Transcription Factor (Internal Marker) (AID 2282949).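 Also: background control marker of the multiplexed CIS panel rather than a real target.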 The note with it: HepG2 Attagene cis-factorial M32 reporter, mRNA; actives raise or lower the signal. In outline:
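HepG2 transfectants (cis-regulated reporter transcription units) dosed 24 h. Reporter mRNA by RT-PCR plus CE, analysed as gain or loss relative to DMSO.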

Assay [2] can be described thus: ATG_M_06_CIS: Attagene CIS-FACTORIAL HepG2 Assay for M06 Transcription Factor (Internal Marker) (AID 2282950). The note with it: HepG2 Attagene CIS-FACTORIAL M06 internal marker reporter; actives raise or lower the signal. In outline: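 Steps: transfect HepG2 with multiplexed cis-element reporter constructs; dose chemical 24 h; extract RNA with DNase treatment; reverse-transcribe, PCR-amplify, 6-FAM label, HpaI digest; separate fragments by capillary electrophoresis. Activity fitted both directions versus DMSO.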

In assay [3] the target is Hypoxia-inducible factor 1-alpha (Homo sapiens) (UniProt Q16665). In words: ATG_HIF1a_CIS: Attagene CIS-FACTORIAL HepG2 Assay for human Hypoxia Inducible Factor 1 (HIF1A) (AID 2282951). The note with it: HepG2 Attagene cis-factorial HIF1a reporter transcription; actives raise or lower the signal. In outline: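 Activity is fitted in both directions relative to DMSO. Reporter transcripts are read by RT-PCR, fluorescent primer extension and capillary electrophoresis after 24 h chemical treatment. The cells are HepG2 carrying transiently transfected cis-element-driven reporter units responding to endogenous factors.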
Chain of Hypoxia-inducible factor 1-alpha (Homo sapiens) (Q16665 whole entry, looked up): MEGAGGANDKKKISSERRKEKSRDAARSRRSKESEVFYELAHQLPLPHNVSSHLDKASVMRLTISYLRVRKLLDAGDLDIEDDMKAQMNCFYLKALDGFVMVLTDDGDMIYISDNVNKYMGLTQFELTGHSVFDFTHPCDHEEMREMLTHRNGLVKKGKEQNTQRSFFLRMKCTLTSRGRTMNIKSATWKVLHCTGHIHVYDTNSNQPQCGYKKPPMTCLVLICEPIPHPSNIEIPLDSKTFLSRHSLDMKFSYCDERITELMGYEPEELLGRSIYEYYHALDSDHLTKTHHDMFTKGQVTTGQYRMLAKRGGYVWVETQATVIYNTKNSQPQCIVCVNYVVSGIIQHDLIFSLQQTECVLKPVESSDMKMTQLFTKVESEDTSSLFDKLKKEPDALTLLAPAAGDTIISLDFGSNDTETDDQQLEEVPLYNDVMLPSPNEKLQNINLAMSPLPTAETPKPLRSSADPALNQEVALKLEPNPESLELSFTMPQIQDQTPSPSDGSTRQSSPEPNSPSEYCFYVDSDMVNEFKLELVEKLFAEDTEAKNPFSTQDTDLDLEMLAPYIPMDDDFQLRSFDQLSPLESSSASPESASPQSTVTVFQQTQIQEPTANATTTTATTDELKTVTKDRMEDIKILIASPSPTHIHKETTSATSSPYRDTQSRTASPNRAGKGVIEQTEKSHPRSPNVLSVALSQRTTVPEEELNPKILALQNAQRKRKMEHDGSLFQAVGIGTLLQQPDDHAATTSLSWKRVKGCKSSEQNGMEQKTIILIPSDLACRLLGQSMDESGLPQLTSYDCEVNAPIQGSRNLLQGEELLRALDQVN

Assay [4] addresses Hepatocyte nuclear factor 6 (Homo sapiens) (UniProt Q9UBC0). In words: ATG_HNF6_CIS: Attagene CIS-FACTORIAL HepG2 Assay for human Hepatocyte Nuclear Factor 6 (HNF6) (AID 2282952). The note with it: HepG2 Attagene cis-factorial HNF6 reporter transcription; actives raise or lower the signal. In outline: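 First, HepG2 cells were transfected with the multiplexed cis reporter library and dosed with chemical for 24 h. Next, RNA was reverse-transcribed, PCR-amplified and fluorescently labelled. Finally, HpaI-digested fragments were read by capillary electrophoresis.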

In assay [5] the target is Heat shock factor protein 1 (Homo sapiens) (UniProt Q00613). In words: ATG_HSE_CIS: Attagene CIS-FACTORIAL HepG2 Assay for human Heat Shock Transcription Factor 1 (HSE) (AID 2282953). The note with it: HepG2 HSE cis-reporter, Attagene RNA transcription; actives raise or lower the signal. In outline:
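Cells were transfected with cis-element-driven reporter constructs, dosed for 24 h, then total RNA was reverse-transcribed and reporter cDNA amplified, FAM-labelled and digested with HpaI. Fragments were resolved by capillary electrophoresis; gain or loss was fitted against DMSO.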

The nature of assay [6]: ATG_MRE_CIS: Attagene CIS-FACTORIAL HepG2 Assay for human Metal Responsive Element (MRE) (AID 2282954). The note with it: HepG2 MRE cis-reporter transcription, Attagene multiplex; actives raise or lower the signal. In outline:
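Measured here is mRNA induction from an MRE cis-element reporter in HepG2 after 24 h, quantified by fluorescence of labelled RT-PCR products on capillary electrophoresis; gain- and loss-of-signal fits use DMSO as baseline.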

A short description of assay [7]: ATG_PBREM_CIS: Attagene CIS-FACTORIAL HepG2 Assay for human Phenobarbital-responsive Enhancer Module (PBREM) (AID 2282955). The note with it: HepG2 PBREM cis-reporter, Attagene multiplexed transcription; actives raise or lower the signal. In outline: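 Endogenous transcription factor activity was read from reporter transcripts in transiently transfected human HepG2 liver cells after 24 h dosing. RT-PCR products were fluorescently labelled, HpaI-cut and sized by capillary electrophoresis; activity fitted bidirectionally against DMSO baseline.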

The target in assay [8] is Paired box protein Pax-6 (Homo sapiens) (UniProt P26367). The assay can be described thus: ATG_Pax6_CIS: Attagene CIS-FACTORIAL HepG2 Assay for human Paired Box 6 (PAX6) (AID 2282956). The note with it: HepG2 CIS-FACTORIAL PAX6 reporter transcription, RNA readout; actives raise or lower the signal. In outline:
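DMSO-referenced bidirectional fits of reporter mRNA fluorescence; HepG2 with transient cis-promoter MRTUs, 24 h post-dose, RT-PCR plus capillary electrophoresis detection.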

Assay [9] can be described thus: ATG_PXRE_CIS: Attagene CIS-FACTORIAL HepG2 Assay for human Pregnane X Receptor Element (PXRE) (AID 2282957). The note with it: HepG2 Attagene CIS-FACTORIAL PXRE reporter, mRNA; actives raise or lower the signal. In outline:
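After a 24 h chemical incubation, total RNA from transfected HepG2 cells was reverse-transcribed and reporter cDNA amplified, FAM-labeled, HpaI-digested and sized by capillary electrophoresis. DMSO served as baseline for bidirectional curve fitting.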

The nature of assay [10]: ATG_PPRE_CIS: Attagene CIS-FACTORIAL HepG2 Assay for human Peroxisome Proliferator-activated Response Element (PPRE) (AID 2282958). The note with it: HepG2 PPRE cis-element reporter, Attagene transcription factor profiling; actives raise or lower the signal. In outline: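 Endogenous PPRE-driven transcription is measured in HepG2 cells carrying transfected multi-reporter constructs. Reporter transcripts are quantified by RT-PCR, HpaI digestion and capillary electrophoresis 24 h after dosing. DMSO baseline, bidirectional fit.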

A short description of assay [11]: ATG_RORE_CIS: Attagene CIS-FACTORIAL HepG2 Assay for human RAR-related Orphan Receptor Element (RORE) (AID 2282959). The note with it: HepG2 Attagene cis-factorial RORE reporter, mRNA; actives raise or lower the signal. In outline: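 RORE reporter transcripts reflecting endogenous factor activity were read after 24 h compound exposure of transfected HepG2 cells, using reverse transcription, PCR, fluorescent labelling and capillary electrophoresis sizing. Gain or loss fitted against DMSO.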

The nature of assay [12]: ATG_Sox_CIS: Attagene CIS-FACTORIAL HepG2 Assay for human SRY-box transcription factor (SOX) (AID 2282960). The note with it: HepG2 Attagene cis-factorial SOX reporter, mRNA; actives raise or lower the signal. In outline:
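Reporter transcripts, measured by RT-PCR and capillary electrophoresis of labelled fragments, report endogenous SOX transcription factor activity. Transiently transfected human HepG2 cells receive chemical for 24 h; changes in either direction are fitted relative to DMSO.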

In assay [13] the target is Transcription factor Sp1 (Homo sapiens) (UniProt P08047). In words: ATG_Sp1_CIS: Attagene CIS-FACTORIAL HepG2 Assay for human Specificity Protein 1 (Sp1) (AID 2282961). The note with it: HepG2 Sp1 cis-reporter transcription, actives raise or lower the signal. In short, it runs like this:
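Read-out is reporter transcript level, measured by RT-PCR and fluorescent capillary electrophoresis after 24 h chemical treatment. System: transiently transfected HepG2 cells reporting endogenous transcription factor activity; gain or loss fitted against DMSO baseline.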

Assay [14] in a line: ATG_SREBP_CIS: Attagene CIS-FACTORIAL HepG2 Assay for human Sterol Regulatory Element Binding (SREBP) (AID 2282962). The note with it: HepG2 Attagene cis-factorial SREBP reporter, mRNA; actives raise or lower the signal. In short, it runs like this: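 In this cis-format assay, HepG2 liver cells express reporters controlled by promoter elements responsive to native transcription factors. Exposure lasts 24 h; reporter mRNA fluorescence from capillary electrophoresis gives the signal, fitted bidirectionally against DMSO.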

Assay [15] has as its target Signal transducer and activator of transcription 3 (Homo sapiens) (UniProt P40763). In words: ATG_STAT3_CIS: Attagene CIS-FACTORIAL HepG2 Assay for human Signal Transducer and Activator of Transcription 3 (STAT3) (AID 2282963). The note with it: HepG2, Attagene cis-factorial STAT3 reporter transcription; actives raise or lower the signal. In outline: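 Fluorescence intensity of 6-FAM-labelled reporter fragments, separated by capillary electrophoresis after RT-PCR, gave the signal. Cells were HepG2 transfected with cis-element reporter units and treated 24 h; fitting was bidirectional relative to DMSO.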

A short description of assay [16]: ATG_TA_CIS: Attagene CIS-FACTORIAL HepG2 Assay for human TA Basal Promoter (AID 2282964). The note with it: HepG2 Attagene CIS-factorial TA basal promoter reporter; actives raise or lower the signal. In outline:
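Steps: transfect HepG2 with MRTUs; dose 24 h; isolate RNA, DNase-treat, reverse-transcribe; PCR and FAM-label reporter cDNA; digest with HpaI 2h at 37 C; run capillary electrophoresis. Activity fitted both directions against DMSO.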

A short description of assay [17]: ATG_TCF_b_cat_CIS: Attagene CIS-FACTORIAL HepG2 Assay for human T-Cell-Factor with beta-catenin (TCF/b-cat) (AID 2282965). The note with it: HepG2 TCF/beta-catenin cis-reporter transcription, actives raise or lower the signal. In outline:
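Cells of the HepG2 line carry transiently transfected reporter units whose promoters respond to endogenous factors. Twenty-four hours post-dosing, reporter mRNA induction is measured by fluorescent RT-PCR and capillary electrophoresis, with DMSO as baseline.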

Assay [18] is described as follows: ATG_TAL_CIS: Attagene CIS-FACTORIAL HepG2 Assay for human TAL Basal Promoter (AID 2282966).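 Also: background control endpoint measuring basal TAL promoter reporter mRNA not a specific factor.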 The note with it: HepG2 Attagene cis-factorial TAL promoter reporter; actives raise or lower the signal. In short, it runs like this:
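Basal-promoter background-control endpoint from a multiplexed HepG2 reporter panel. Cells were exposed 24 h, then reporter mRNA was read by RT-PCR/CE fluorescence and fitted in both directions relative to DMSO.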

Assay [19] can be described thus: ATG_TGFb_CIS: Attagene CIS-FACTORIAL HepG2 Assay for human Transforming Growth Factor (TGF) (AID 2282967). The note with it: HepG2 Attagene CIS TGFb reporter, mRNA transcription; actives raise or lower the signal. In short, it runs like this:
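Cells were dosed for 24 hours, after which total RNA was reverse-transcribed and reporter sequences amplified, labeled and sized by capillary electrophoresis. Activity was fitted in both directions against DMSO.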

A short description of assay [20]: ATG_VDRE_CIS: Attagene CIS-FACTORIAL HepG2 Assay for human Vitamin D Receptor Element (VDRE) (AID 2282968). The note with it: HepG2 VDRE cis-reporter transcription, actives raise or lower the signal. In short, it runs like this: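 Compounds were applied for 24 h to HepG2 cells transfected with promoter-regulated reporter units. Total RNA was reverse-transcribed, and reporter amplicons were fluorescently labelled and sized by capillary electrophoresis.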

The record followed here is PubChem BioAssay (EPA / NIEHS).

Where “and” joins values, the source holds several entries; their conditions need not be identical. Equal entries are not always repeated. The source holds several records for some structures; these can differ, active in one and inactive in another. Calls of active or inactive are those of the source. The calls were made as follows: active = hit-call score of the fitted dose curve at least 0.9, where 1 is the maximum; inactive = score below 0.9.

Chain of Transcription factor Sp1 (Homo sapiens) (P08047 whole entry, looked up): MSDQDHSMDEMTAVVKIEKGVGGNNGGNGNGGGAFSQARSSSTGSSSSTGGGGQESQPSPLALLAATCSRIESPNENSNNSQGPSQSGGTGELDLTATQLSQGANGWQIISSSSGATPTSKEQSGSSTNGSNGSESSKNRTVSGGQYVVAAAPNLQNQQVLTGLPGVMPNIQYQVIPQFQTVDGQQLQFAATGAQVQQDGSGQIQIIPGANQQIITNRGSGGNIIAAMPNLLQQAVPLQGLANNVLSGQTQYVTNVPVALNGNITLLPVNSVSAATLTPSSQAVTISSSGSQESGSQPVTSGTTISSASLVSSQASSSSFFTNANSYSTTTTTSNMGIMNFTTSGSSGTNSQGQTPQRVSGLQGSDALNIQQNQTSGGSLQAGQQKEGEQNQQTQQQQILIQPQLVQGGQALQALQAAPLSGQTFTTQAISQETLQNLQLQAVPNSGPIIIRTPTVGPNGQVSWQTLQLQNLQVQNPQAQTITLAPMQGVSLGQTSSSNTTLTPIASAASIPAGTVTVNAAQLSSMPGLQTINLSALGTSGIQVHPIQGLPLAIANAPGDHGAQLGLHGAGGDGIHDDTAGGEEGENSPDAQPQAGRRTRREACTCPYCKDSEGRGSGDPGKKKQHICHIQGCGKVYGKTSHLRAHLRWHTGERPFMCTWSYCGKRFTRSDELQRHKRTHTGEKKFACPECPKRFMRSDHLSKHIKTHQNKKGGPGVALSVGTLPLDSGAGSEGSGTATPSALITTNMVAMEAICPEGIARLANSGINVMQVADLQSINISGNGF
Chain of Heat shock factor protein 1 (Homo sapiens) (Q00613 whole entry, looked up, the tested form may be a part): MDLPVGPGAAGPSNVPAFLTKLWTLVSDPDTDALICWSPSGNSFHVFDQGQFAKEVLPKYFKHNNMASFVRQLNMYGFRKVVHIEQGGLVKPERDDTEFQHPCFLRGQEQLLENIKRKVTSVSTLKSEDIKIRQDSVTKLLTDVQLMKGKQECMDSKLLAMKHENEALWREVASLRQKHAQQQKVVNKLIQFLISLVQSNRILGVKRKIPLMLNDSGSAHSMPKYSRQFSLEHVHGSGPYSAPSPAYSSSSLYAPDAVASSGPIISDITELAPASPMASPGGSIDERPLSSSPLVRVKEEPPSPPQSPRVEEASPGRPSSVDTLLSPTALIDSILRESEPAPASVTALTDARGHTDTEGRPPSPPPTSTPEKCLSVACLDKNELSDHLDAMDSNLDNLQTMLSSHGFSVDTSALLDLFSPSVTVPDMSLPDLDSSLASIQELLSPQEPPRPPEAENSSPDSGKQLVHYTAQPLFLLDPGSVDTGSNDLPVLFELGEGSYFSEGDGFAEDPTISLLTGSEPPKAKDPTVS
Chain of Paired box protein Pax-6 (Homo sapiens) (P26367 whole entry, looked up): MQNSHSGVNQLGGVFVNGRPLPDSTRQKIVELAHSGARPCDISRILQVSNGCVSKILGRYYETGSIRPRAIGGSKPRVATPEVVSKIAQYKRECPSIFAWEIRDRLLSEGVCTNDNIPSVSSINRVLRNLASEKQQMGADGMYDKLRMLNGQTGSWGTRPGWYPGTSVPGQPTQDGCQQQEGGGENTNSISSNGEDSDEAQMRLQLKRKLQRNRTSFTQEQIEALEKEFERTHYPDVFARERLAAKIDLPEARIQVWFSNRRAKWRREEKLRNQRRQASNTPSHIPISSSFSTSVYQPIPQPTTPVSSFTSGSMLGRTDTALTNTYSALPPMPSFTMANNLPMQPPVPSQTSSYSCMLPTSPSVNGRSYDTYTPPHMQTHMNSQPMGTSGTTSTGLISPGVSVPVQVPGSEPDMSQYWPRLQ
Chain of Signal transducer and activator of transcription 3 (Homo sapiens) (P40763 whole entry, looked up, the tested form may be a part): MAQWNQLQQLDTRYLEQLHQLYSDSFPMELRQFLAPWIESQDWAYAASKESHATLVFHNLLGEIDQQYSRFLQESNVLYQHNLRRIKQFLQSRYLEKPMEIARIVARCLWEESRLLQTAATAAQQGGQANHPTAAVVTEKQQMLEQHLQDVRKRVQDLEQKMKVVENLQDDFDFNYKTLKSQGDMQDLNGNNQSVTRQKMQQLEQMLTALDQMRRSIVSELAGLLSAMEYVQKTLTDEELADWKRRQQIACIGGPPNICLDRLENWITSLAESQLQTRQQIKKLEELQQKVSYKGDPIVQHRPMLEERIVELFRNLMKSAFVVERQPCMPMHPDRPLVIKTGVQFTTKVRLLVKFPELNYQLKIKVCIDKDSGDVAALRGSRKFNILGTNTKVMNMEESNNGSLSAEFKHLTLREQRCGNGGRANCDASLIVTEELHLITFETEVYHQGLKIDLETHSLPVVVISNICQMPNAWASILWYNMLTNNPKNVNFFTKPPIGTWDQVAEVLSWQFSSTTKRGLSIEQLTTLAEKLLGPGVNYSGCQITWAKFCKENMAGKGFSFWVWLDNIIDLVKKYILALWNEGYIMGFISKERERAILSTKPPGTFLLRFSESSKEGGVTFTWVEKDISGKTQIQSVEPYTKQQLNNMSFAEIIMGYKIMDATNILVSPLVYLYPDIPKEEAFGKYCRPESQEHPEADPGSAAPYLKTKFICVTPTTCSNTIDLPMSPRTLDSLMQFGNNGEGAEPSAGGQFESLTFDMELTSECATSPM
Chain of Hepatocyte nuclear factor 6 (Homo sapiens) (Q9UBC0 whole entry, looked up, the tested form may be a part): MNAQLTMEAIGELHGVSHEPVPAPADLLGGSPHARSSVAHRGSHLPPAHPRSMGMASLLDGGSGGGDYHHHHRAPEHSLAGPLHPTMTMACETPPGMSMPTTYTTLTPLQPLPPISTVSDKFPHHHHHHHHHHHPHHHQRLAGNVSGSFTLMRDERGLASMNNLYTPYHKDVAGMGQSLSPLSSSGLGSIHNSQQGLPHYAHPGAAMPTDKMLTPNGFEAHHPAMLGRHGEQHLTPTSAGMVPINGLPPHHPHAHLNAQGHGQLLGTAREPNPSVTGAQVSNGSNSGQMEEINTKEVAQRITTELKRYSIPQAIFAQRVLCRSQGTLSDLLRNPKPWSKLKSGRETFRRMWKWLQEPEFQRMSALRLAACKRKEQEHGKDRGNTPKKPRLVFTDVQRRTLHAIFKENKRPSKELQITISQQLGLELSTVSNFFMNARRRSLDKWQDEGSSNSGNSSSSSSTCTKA

Broadly, the AC50 is the midpoint of the concentration-response curve, whichever way the signal moves. For `CCCCCCCCCCCC[N+](C)(C)Cc1ccccc1`, the concentration at half-maximal activity (AC50) in [1] is 20.3 µM (active); in [4], 17.6 µM (active); in assay [5] it was 18.7 µM (active); in [13], 6.43 µM (active); in [16], 17.7 µM (active); in assay [20], 13.2 µM (active). In addition, the outcome in assay [1], in assay [2], in assay [3], in assay [4], in [5] and in [6] was inactive. The outcome in [7], in assay [8], in assay [9], in assay [10], in [11] and in assay [12] was inactive. Also, the compound was called inactive in assay [13], in assay [14], in assay [15], in [16], in assay [17] and in assay [18]. In addition, the result in assay [19] and in [20] was inactive.

As for `CCO[Si](C)(C)OCC`, the compound was classed as inactive in assay [1], in assay [2], in [3], in [4], in assay [5] and in assay [6]. Also, the outcome in assay [7], in assay [8], in assay [9], in assay [10], in assay [11] and in assay [12] was inactive. Moreover, the result in assay [13], in [14], in assay [15], in assay [16], in [17] and in assay [18] was inactive. Further, the result in assay [19] and in assay [20] was inactive.

Regarding `CCN(CCC#N)c1ccccc1`, the compound was classed as inactive in assay [1], in [2], in assay [3], in [4], in assay [5] and in assay [6]. The result in assay [7], in assay [8], in [10], in [11], in assay [12] and in [13] was inactive. Also, the result in assay [14], in [15], in assay [16], in assay [17], in assay [18] and in [19] was inactive. The result in assay [20] was inactive. In addition, in assay [9], the concentration at half-maximal activity (AC50) was 39.6 µM (active).

Regarding `CCCCCCCCCCCC(=O)O`, the call in assay [1], in assay [2], in [3], in assay [4], in assay [5] and in assay [6] was inactive. For the same compound, the result in assay [8], in assay [9], in assay [10], in assay [11], in assay [12] and in [13] was inactive. The outcome in assay [15], in assay [16], in assay [17], in [18] and in [19] was inactive. Also, the half-maximal activity concentration (AC50) is 181 µM (active) in assay [6]; 36.7 µM (active) in [13]; 52.7 µM (active) and 60 µM (active) in assay [14].

Turning to `OCC(CO)(CBr)CBr`, the outcome in assay [1], in assay [2], in assay [3], in assay [4], in [5] and in assay [6] was inactive. Moreover, the result in assay [7], in assay [8], in assay [9], in [10], in assay [11] and in [12] was inactive. In addition, the compound was called inactive in [13], in assay [14], in [15], in [16], in assay [17] and in assay [18]. For the same compound, the compound was called inactive in [19].

Consider `O=C(O)CCC(F)(F)C(F)(F)C(F)(F)C(F)(F)C(F)(F)F`, for which the outcome in assay [1], in assay [2], in assay [3], in assay [4], in [5] and in assay [6] was inactive. The result in [7], in assay [8], in [9], in [10], in assay [11] and in assay [12] was inactive. In addition, the result in assay [13], in assay [14], in assay [15], in [16], in assay [17] and in assay [18] was inactive. For the same compound, the call in assay [19] and in assay [20] was inactive.
